Compound activity as filed in PubChem BioAssay.
The list is not random: actives were taken first. Their share in the collection is about 11%.
NS1 inh = qHTS Assay for Inhibitors of Influenza NS1 Protein Function; 270,000 tested, 0.4% active; AID 2326, 2010; Potency, µM (top dose mostly 46.1 µM), inactives show at the highest dose activity, positive = more growth; calls by dose curve; further: actives are rising curves; nearly all actives have a fitted effect of over 50% in size
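Growth recovery, yeast-based: influenza A NS1 expressed in S. cerevisiae causes slow growth, and suppressors are detected by OD600. The parent strain without NS1 is used as positive control.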
AMA1 RON2 block = qHTS for Inhibitors of AMA1-RON; Towards Development of Antimalarial Drug Lead: Primary Screen. Plasmodium falciparum AMA1 (3D7) - RON2 peptide interaction. AlphaScreen AMA1-biotinylated RON2 peptide binding. Potency, µM (series often up to 58.2 µM), for inactives: top-dose activity change, negative = inhibition, actives largely listed as inhibitors. 360,000 tested, 0.2% active;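 further: 0% = vehicle wells and -100% = peptide control; nearly all actives have a fitted effect of over 45% in size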
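AMA1 (3D7) with his tag at 25 nM final met compounds first, then biotinylated RON2 peptide at 25 nM; detection used donor plus acceptor beads, 10 µg/mL apiece, read by AlphaScreen after 30 min at room temperature.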
Pf growth 48h = Primary qHTS for delayed death inhibitors of the malarial parasite plastid, 48 hour incubation; P. falciparum luciferase growth in erythrocytes, 48 h; Potency, µM (highest dose often 28.7 µM), inactives show at the highest dose activity change, negative = inhibition, usual class: inhibitors; AID 504832, 2011; 310,000 tested, 5.9% active; further: on the % scale 0 is the no-effect control and ±100 the full control effect
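Growth was read as firefly luciferase luminescence after a 48 h, 37 C, 5% CO2 exposure of compounds to reporter-bearing P. falciparum cultures (0.1% parasitemia, 2% hematocrit final) in Albumax-supplemented RPMI 1640.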
Sm TGR block = qHTS Assay for the Inhibitors of Schistosoma Mansoni Peroxiredoxins; Schistosoma mansoni thioredoxin glutathione reductase (TGR), Q962Y6; purified TGR, DTNB reduction, TNB absorbance 405 nm; Potency, µM (highest dose often 114 µM), for the others: at the top dose activity change, negative = inhibition, usual class: inhibitors; 360,000 tested, 3% active; AID 485364, 2010; further: on the % scale 0 is the no-effect control and ±100 the full control effect; nearly all actives have a fitted effect of over 60% in size
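Kinetic colorimetric format: TGR-catalysed, NADPH-driven DTNB reduction monitored via TNB absorbance. Enzyme dispensed at 20 nM; compound exposure 15 min at room temperature before reaction start.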
Pf growth 96h = Primary qHTS for delayed death inhibitors of the malarial parasite plastid, 96 hour incubation | P. falciparum luciferase reporter growth, 96 h | Potency, µM (doses to about 28.7 µM), for the others: top-dose activity change, negative = inhibition, actives largely listed as inhibitors | 320,000 tested, 6.9% active | AID 504834, 2011; further: on the % scale 0 is the no-effect control and ±100 the full control effect
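Plates of compound plus infected erythrocytes (2% hematocrit, 0.05% parasitemia final) incubate 96 hours, 37 C, 5% CO2. Detection reagent added; reduced luminescence from the parasites' luciferase reporter flags inhibition.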
Numbers without * were called inactive; ? = inconclusive; . = not tested or not shown. Unless noted, the call rests on the fitted dose curve; in most records, active means well fitted curve in the direction sought with a large enough effect; inconclusive means small, poorly fitted or top-dose-only effect, or another doubt; inactive means no such curve, though single readings can be large; an effect the other way counts as inactive or inconclusive. Potency means the concentration at half of the fitted maximal effect.

SMILES	NS1 inh	AMA1 RON2 block	Pf growth 48h	Sm TGR block	Pf growth 96h
CC(=O)N1c2ccc(S(=O)(=O)Nc3ccc(Cl)cc3C)cc2CC1C (stereo unspecified)	.	.	.	2.2%	.
CCC(=O)N1CCc2cc(Br)cc(S(=O)(=O)N3CCCC(C(=O)Nc4ccc(C)c(F)c4)C3)c21 (stereo unspecified)	.	.	.	-2.1%	.
CCOc1ccc(NC(=O)CN2CCCC2c2cccs2)cc1S(=O)(=O)N1CCCC1 (stereo unspecified)	.	-9.5%	11.7µM*	-16.7%	14.7µM*
COc1ccc(C(CNC(=O)c2oc3ccc(C)cc3c2C)N2CCOCC2)cc1 (stereo unspecified)	.	.	.	-1.9%	.
CCOc1ccc(/C=C(\C#N)C(=O)Nc2sc3c(c2C(=O)OC)CCC3)cc1OC	.	.	.	6.7%	.
O=C(NCCCN1CCN(c2ccc(F)cc2)CC1)c1cccc(N2CCCC2=O)c1	-2.1%	35.5%	11.7µM*	6.8%	.
Cc1[nH]c2ccccc2c1C1=CCNCC1	?	-0.5%	3.29µM*	-14.8%	-31.1%
O=S(=O)(c1ccc(S(=O)(=O)N(Cc2ccc(F)cc2)C2CCCC2)cc1)N1CCCC1	-19.4%	25.5%	13.1µM*	0.5%	.
COc1ccc(-c2cc(C(F)F)n3ncc(C(=O)Nc4cc(C)on4)c3n2)cc1	1.4%	10.2%	4.15µM*	-15.8%	14.9%
COc1ccc(S(=O)(=O)N2CCN(C(=O)COc3ccc4c(C)cc(=O)oc4c3)CC2)cc1	3.1%	15.4%	?	3.1%	4.65µM*
CC(C)n1ncc2c(C(=O)N3CCN(S(=O)(=O)c4cccc(F)c4)CC3)cc(C3CC3)nc21	.	0.0%	.	.	.
COc1cccc(NC(=O)C2Cc3ccccc3CN2C(=O)c2ccco2)c1 (stereo unspecified)	-3.6%	5.4%	?	35.5µM*	-16.7%
c1ccc2oc(CCc3nc4ccccc4o3)nc2c1	-15.6%	2.3%	36.4%	12.8%	41.7%
Cc1ccc2nc(N3CCC(C(=O)N4CCN(c5cccc(C)c5C)CC4)CC3)[nH]c2c1	.	.	.	0.3%	.
CCC(SC1=N/C(=C/c2ccccc2)C(=O)N1c1ccccc1)C(=O)Nc1cc(C)on1 (stereo unspecified)	-8.6%	1.3%	5.86µM*	-5.7%	10.2%
COc1ccc(CN(C)C(=O)c2ccc(NC(=O)CC3SC(N4CCCCC4)=NC3=O)cc2)c(OC)c1 (stereo unspecified)	.	17.1%	.	.	.
O=C(/C=C/c1ccccc1Cl)NCCCn1ccnc1	7.5%	-2.7%	-12.0%	37.3%	276.6%
